Source: the supplement of paper PMC12282887
± gives the standard deviation of the averaged measurements.

Columns and labels:
Assay in all cases: promoter activity interaction Z-score (Lux/OD deviation from empty-vector control); higher = stronger promoter induction by the compound
[1] = system: E. coli BW25113 acrABp lux reporter
Method in brief: (§1)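 E. coli BW25113 luxCDABE reporter strains grew at 37°C in 40 µl LB Lennox in 384-well plates, with OD600 and luminescence read every 30 min for 12 h. After integration over 0–8 h for wild type or 1–9 h for deletion strains, wells under 10% of the median growth value were removed. Each score is the Z-transformed residual of growth-normalised luminescence fitted against a control.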

[2] = system: E. coli BW25113 marRABp lux reporter
Method in brief: as §1

[3] = system: E. coli BW25113 micFp lux reporter
Method in brief: as §1

[4] = system: E. coli BW25113 ompFp lux reporter
Method in brief: as §1

[5] = system: E. coli BW25113 robp lux reporter
Method in brief: as §1

[6] = system: E. coli BW25113 soxSp lux reporter
Method in brief: as §1

[7] = system: E. coli BW25113 tolCp lux reporter
Method in brief: as §1

[8] = 0.0054 µg/ml, genetic background: wild type
[9] = 0.0054 µg/ml, genetic background: ΔmarA
[10] = 0.0054 µg/ml, genetic background: Δrob
[11] = 0.0054 µg/ml, genetic background: ΔsoxS
[12] = 0.011 µg/ml, genetic background: wild type
[13] = 0.011 µg/ml, genetic background: ΔmarA
[14] = 0.011 µg/ml, genetic background: Δrob
[15] = 0.011 µg/ml, genetic background: ΔsoxS
[16] = 0.022 µg/ml, genetic background: wild type
[17] = 0.022 µg/ml, genetic background: ΔmarA
[18] = 0.022 µg/ml, genetic background: Δrob
[19] = 0.022 µg/ml, genetic background: ΔsoxS
[20] = 0.044 µg/ml, genetic background: wild type

C[C@H]1[C@H](NC(=O)/C(=N\OC(C)(C)C(=O)O)c2csc(N)n2)C(=O)N1S(=O)(=O)O [Aztreonam]
promoter activity interaction Z-score [1, 8]: -0.253 ± 0.084 | promoter activity interaction Z-score [1, 9]: -0.209 ± 1.9 | promoter activity interaction Z-score [1, 10]: -0.333 ± 0.022 | promoter activity interaction Z-score [1, 11]: -0.321 ± 0.053 | promoter activity interaction Z-score [1, 12]: 0.0466 ± 0.11 | promoter activity interaction Z-score [1, 13]: 1.29 ± 1.5 | promoter activity interaction Z-score [1, 14]: -0.509 ± 0.068 | promoter activity interaction Z-score [1, 15]: -0.163 ± 0.42 | promoter activity interaction Z-score [1, 16]: -0.332 ± 0.23 | promoter activity interaction Z-score [1, 17]: 0.66 ± 1.8 | promoter activity interaction Z-score [1, 18]: -0.535 ± 0.26 | promoter activity interaction Z-score [1, 19]: -0.424 ± 0.41 | promoter activity interaction Z-score [2, 8]: -0.108 ± 0.36 | promoter activity interaction Z-score [2, 9]: 0.583 ± 0.95 | promoter activity interaction Z-score [2, 10]: -0.202 ± 0.19 | promoter activity interaction Z-score [2, 11]: -0.188 ± 0.0033 | promoter activity interaction Z-score [2, 12]: 0.0506 ± 0.094 | promoter activity interaction Z-score [2, 13]: -0.139 ± 0.26 | promoter activity interaction Z-score [2, 14]: -0.0608 ± 0.52 | promoter activity interaction Z-score [2, 15]: -0.218 ± 0.047 | promoter activity interaction Z-score [2, 16]: 0.0487 ± 0.33 | promoter activity interaction Z-score [2, 17]: 0.0272 ± 0.41 | promoter activity interaction Z-score [2, 18]: -0.0627 ± 0.18 | promoter activity interaction Z-score [2, 19]: -0.214 ± 0.088 | promoter activity interaction Z-score [3, 8]: -0.16 ± 0.07 | promoter activity interaction Z-score [3, 9]: 0.09 ± 0.019 | promoter activity interaction Z-score [3, 10]: -0.0804 ± 0.089 | promoter activity interaction Z-score [3, 11]: -0.271 ± 0.15 | promoter activity interaction Z-score [3, 12]: 0.0711 ± 0.15 | promoter activity interaction Z-score [3, 13]: 0.045 ± 0.1 | promoter activity interaction Z-score [3, 14]: -0.174 ± 0.022 | promoter activity interaction Z-score [3, 15]: 0.375 ± 0.11 | promoter activity interaction Z-score [3, 16]: -0.368 ± 0.07 | promoter activity interaction Z-score [3, 17]: 0.0282 ± 0.096 | promoter activity interaction Z-score [3, 18]: -0.184 ± 0.33 | promoter activity interaction Z-score [3, 19]: -0.331 ± 0.2 | promoter activity interaction Z-score [4, 8]: 0.304 ± 0.71 | promoter activity interaction Z-score [4, 9]: 1.01 ± 0.48 | promoter activity interaction Z-score [4, 10]: 0.73 ± 0.63 | promoter activity interaction Z-score [4, 11]: -0.689 ± 0.21 | promoter activity interaction Z-score [4, 12]: 0.141 ± 0.14 | promoter activity interaction Z-score [4, 13]: 1.02 ± 0.8 | promoter activity interaction Z-score [4, 14]: -0.364 ± 0.87 | promoter activity interaction Z-score [4, 15]: 0.129 ± 0.2 | promoter activity interaction Z-score [4, 16]: -0.19 ± 0.57 | promoter activity interaction Z-score [4, 17]: 1.43 ± 0.23 | promoter activity interaction Z-score [4, 18]: -0.565 ± 1.7 | promoter activity interaction Z-score [4, 19]: -0.303 ± 0.73 | promoter activity interaction Z-score [5, 8]: -0.543 ± 0.46 | promoter activity interaction Z-score [5, 9]: 1.13 ± 0.88 | promoter activity interaction Z-score [5, 10]: -0.203 ± 0.46 | promoter activity interaction Z-score [5, 11]: -1.41 ± 0.17 | promoter activity interaction Z-score [5, 12]: 0.385 ± 0.037 | promoter activity interaction Z-score [5, 13]: 1.33 ± 2 | promoter activity interaction Z-score [5, 14]: -0.405 ± 0.69 | promoter activity interaction Z-score [5, 15]: -0.722 ± 0.24 | promoter activity interaction Z-score [5, 16]: -0.69 ± 0.072 | promoter activity interaction Z-score [5, 17]: -0.124 ± 0.43 | promoter activity interaction Z-score [5, 18]: -1.16 ± 1.2 | promoter activity interaction Z-score [5, 19]: -1.07 ± 0.27 | promoter activity interaction Z-score [6, 8]: 0.278 ± 0.064 | promoter activity interaction Z-score [6, 9]: 0.333 ± 0.11 | promoter activity interaction Z-score [6, 10]: -0.00514 ± 0.076 | promoter activity interaction Z-score [6, 11]: -0.126 ± 0.11 | promoter activity interaction Z-score [6, 12]: 0.305 ± 0.13 | promoter activity interaction Z-score [6, 13]: 0.172 ± 0.0071 | promoter activity interaction Z-score [6, 14]: -0.21 ± 0.25 | promoter activity interaction Z-score [6, 15]: 0.164 ± 0.46 | promoter activity interaction Z-score [6, 16]: 0.0318 ± 0.13 | promoter activity interaction Z-score [6, 17]: 0.1912 ± 0.0014 | promoter activity interaction Z-score [6, 18]: -0.194 ± 0.19 | promoter activity interaction Z-score [6, 19]: -0.106 ± 0.33 | promoter activity interaction Z-score [6, 20]: -0.0693 ± 0.29 | promoter activity interaction Z-score [7, 8]: -0.174 ± 0.12 | promoter activity interaction Z-score [7, 9]: 0.0726 ± 0.53 | promoter activity interaction Z-score [7, 10]: -0.67 ± 1.8 | promoter activity interaction Z-score [7, 11]: -1.94 ± 0.062 | promoter activity interaction Z-score [7, 12]: 0.647 ± 0.59 | promoter activity interaction Z-score [7, 13]: -0.497 ± 0.27 | promoter activity interaction Z-score [7, 14]: -0.241 ± 1 | promoter activity interaction Z-score [7, 15]: -0.196 ± 0.045 | promoter activity interaction Z-score [7, 16]: 0.105 ± 0.69 | promoter activity interaction Z-score [7, 17]: -0.22 ± 1.1 | promoter activity interaction Z-score [7, 18]: 1.61 ± 1 | promoter activity interaction Z-score [7, 19]: -0.251 ± 0.32 | promoter activity interaction Z-score [7, 20]: -1.04
